This note sets out measurements from PubChem BioAssay (NCI).

Several values for one entry are separate records, joined by “and”; a condition that tells them apart may be missing. Equal values may be shown once. About 83,000 compounds went through this panel and 20% of them were active in at least one assay; those are over-represented in the sample as a whole.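 Growth was measured after 48 h exposure to one concentration of compound in 96-well plates. Values under 10 count as active.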 Activity calls are given as the source filed them.

In this test the test system is TK-10 renal. Description: NCI-60 one-dose screen, 48 h (100 = growth as untreated, 0 = no growth, -100 = all killed). The following applies: 10 µM unless noted.
As for `CC(C)/C(Cl)=N/OC(=O)Nc1cccc(C(F)(F)F)c1`, the growth was -100% [100 µM] (active). Turning to `CC1CC(=O)N(N(C)C)C2(C#N)C(=O)N=C(N)C12C#N` (centres undefined), the growth is -31.9% [100 µM] (active) and -94.2% [100 µM] (active). In the case of `COc1cc(Oc2c(C)c(Cl)c(OC)c(Cl)c2OC)c2c(c1Cl)COC2=O`, the growth was 20.3% [100 µM] (inactive) and 9.52% [100 µM] (active). The value for `CCO/C=N\C1=C(C#N)SC2=N/C(=C\c3ccc(OC)cc3)C(=O)N21` was 92.7% [100 µM] (inactive) and 103% [100 µM] (inactive); that for `COC(=O)C(=O)C(C(=O)C(=O)Nc1ccccc1C(C)=O)c1nc2ccc(C(=O)c3ccccc3)cc2[nH]c1=O` (centres undefined) was 114% [100 µM] (inactive) and 17.9% [100 µM] (inactive).

On to `COC(=O)c1cc(C#N)[nH]c1-c1ccsc1`, for which the growth is 93.8% [100 µM] (inactive) and 19.4% [100 µM] (inactive). The value for `C[C@@H]1C[C@@H]2OC(=O)[C@]3(C)[C@H]2[C@@H](OC3(C)O)[C@]2(C)C(=O)C=C[C@@H]12` (some centres undefined) was -7.81% [100 µM] (active) and -18.5% [100 µM] (active); that for `CC/C(Cl)=N\OC(=O)Nc1ccc(OC)cc1` was -100% [100 µM] (active).

In the case of `Cc1ccc2c(/C=C/c3ccc(N(C)C)cc3)ccc(C(C)C)cc1-2`, the growth was 104% [100 µM] (inactive) and -33% [100 µM] (active).

For the compound `COc1ccccc1-c1n[nH]c(-c2ccccc2O)n1`, the growth was 84.4% [100 µM] (inactive) and 32.7% [100 µM] (inactive). In the case of `C=CC(COC(=O)C(C)(C)OC(C)=O)c1ccc(OC(=O)C(C)C)c(OC)c1` (centres undefined), the growth is -92.8% [100 µM] (active) and -93% [100 µM] (active). In the case of `CC1CC(C(=O)OC2OC(COC3OC(CO)C(OC4OC(C)C(O)C(O)C4O)C(O)C3O)C(O)C(O)C2O)C2CCC3(C)C(=CCC4(C)C3CCC3C(C)(CO)C(O)C(O)CC34C)C2C1C` (centres undefined) it was -65.8% [100 µM] (active) and -100% [100 µM] (active).

Consider `C=C1C(=O)O[C@H]2C[C@@]3(C)[C@H](O)CCC(=C)[C@@H]3[C@@H](OC(C)=O)[C@H]12`, for which the growth was -98% [100 µM] (active) and -95.5% [100 µM] (active). Turning to `Cc1ccc(NC2=N/C(=C/c3ccccc3)C(Cl)=N2)cc1`, the growth was 82.6% [100 µM] (inactive) and -17.1% [100 µM] (active). For `CC(C)C1OC(N)=C(C#N)C1(C#N)C#N` (centres undefined), the growth was 62.1% [100 µM] (inactive) and 24.7% [100 µM] (inactive). As to `N#Cc1c(N)oc(-c2cccc([N+](=O)[O-])c2)c1C#N`, the growth is -44.5% [100 µM] (active) and -69.6% [100 µM] (active). For `COc1c2c(c3c(c1OC)c(=O)c1ccccc1n3C)OCO2`, the growth was 74.8% [100 µM] (inactive). The value for `C=CCNC1=C2C[C@@H](C)C[C@@H](OC)[C@@H](OC(=O)CCCN)[C@H](C)/C=C(\C)[C@@H](OC(N)=O)[C@H](OC)/C=C\C=C(/C)C(=O)NC(=CC1=O)C2=O` was -57.4% [100 µM] (active) and -99.4% [100 µM] (active); that for `N/N=C(\C(=O)Nc1ccc([N+](=O)[O-])cc1)C(C1=Nc2cc([N+](=O)[O-])ccc2NC1)[N+](=O)[O-]` (centres undefined) was 117% [100 µM] (inactive) and 4.46% [100 µM] (active).

Regarding `COc1ccc2c(c1)N(C(C)=O)CN1C(=O)CCC21` (centres undefined), the growth is 93% [100 µM] (inactive) and 101% [100 µM] (inactive).

Take `C=C(C)C1CC2(C)C(C)CC(OC(=O)/C(C)=C\C)CC2C(OC(=O)/C(C)=C\C)C1O` (centres undefined): the growth is 34.6% [100 µM] (inactive) and 71% [100 µM] (inactive). As for `COc1cc2c3cc1Oc1c(OC)c(OC)cc4c1C(Cc1ccc(O)c(c1)-c1cc(ccc1OC)CC3N(C)CC2)N(C)CC4` (centres undefined), the growth is -41.8% [100 µM] (active) and -97% [100 µM] (active). In the case of `COc1ccc(/C=C2/NC(=S)N=C2Cl)cc1` it was 92.7% [100 µM] (inactive) and -42.1% [100 µM] (active); in that of `Cc1ccc(/C=N/Nc2cnccn2)s1`, 116% [100 µM] (inactive) and 93% [100 µM] (inactive).
